# PubChem BioAssay (NCI)
# About 83,000 compounds went through this panel and 20% of them were active in at least one assay; those are over-represented in the sample as a whole.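 Assay: single dose, 48 h. Readout: percent growth (0 = no net growth; negative = cell death). Active: <10.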 Unmarked numbers belong to inactive results. Activity calls are given as the source filed them.
# Legend:
# Assay in all cases: NCI-60 one-dose screen, 48 h (100 = growth as untreated, 0 = no growth, -100 = all killed)
# Settings in all cases: 10 µM unless noted
# HCT-15 colon = tested on: HCT-15 colon
# HT29 colon = tested on: HT29 colon
# SNB-75 CNS = tested on: SNB-75 CNS
# SNB-19 CNS = tested on: SNB-19 CNS
# U251 CNS = tested on: U251 CNS
# PC-3 prostate = tested on: PC-3 prostate
# SK-MEL-5 melanoma = tested on: SK-MEL-5 melanoma
# UACC-62 melanoma = tested on: UACC-62 melanoma
# LOX IMVI melanoma = tested on: LOX IMVI melanoma
# SK-MEL-28 melanoma = tested on: SK-MEL-28 melanoma
# SK-MEL-2 melanoma = tested on: SK-MEL-2 melanoma
# EKVX NSCLC = tested on: EKVX NSCLC
# SN12C renal = tested on: SN12C renal
# UO-31 renal = tested on: UO-31 renal
# TK-10 renal = tested on: TK-10 renal
# ACHN renal = tested on: ACHN renal
# CAKI-1 renal = tested on: CAKI-1 renal
# A498 renal = tested on: A498 renal
# CCRF-CEM leukemia = tested on: CCRF-CEM leukemia
# MOLT-4 leukemia = tested on: MOLT-4 leukemia
SMILES,growth (HCT-15 colon),growth (HT29 colon),growth (SNB-75 CNS),growth (SNB-19 CNS) [%],growth (U251 CNS),growth (PC-3 prostate) [%],growth (SK-MEL-5 melanoma),growth (UACC-62 melanoma),growth (LOX IMVI melanoma),growth (SK-MEL-28 melanoma),growth (SK-MEL-2 melanoma),growth (EKVX NSCLC) [%],growth (SN12C renal) [%],growth (UO-31 renal),growth (TK-10 renal),growth (ACHN renal),growth (CAKI-1 renal),growth (A498 renal) [%],growth (CCRF-CEM leukemia),growth (MOLT-4 leukemia)
COc1ccc(N/N=C/c2cn(-c3ccc(C(=O)O)cc3)nc2-c2cc3ccccc3oc2=O)cc1,30%,63.1%,82.1%,75.9,107%,63.5,39.5%,22.6%,25.7%,69.5%,60.3%,46.6,89.2,22.8%,97.1%,28.6%,60.8%,125,32.9%,34.6%
COc1cc(C[C@H]2COc3cc(O)cc(O)c3C2=O)ccc1O,19.9%,83.8%,14.1%,31.5,22.3%,29.7,22.4%,30.9%,38.6%,58.4%,13.2%,74.3,40.9,48.8%,58.7%,41.7%,35.8%,90.4,11.4%,29.3%
O=C(Nc1ccc(Nc2ccncc2)cc1)c1ccc(Nc2ccnc3ccc([N+](=O)[O-])cc23)cc1,99.3%,102%,97.8%,117,95.5%,80.3,97.5%,101%,90.6%,109%,111%,107,113,95.7%,140%,100%,105%,130,63.9%,40.7%
C=CN(C(=O)N1CCN(c2cc3c(cc2F)c(=O)c(C(=O)O)cn3C2CC2)CC1)c1nc(-c2ccccc2)cs1,102%,93.1%,109%,96,101%,91.1,95.7%,86%,77.5%,101%,88.3%,109,92.8,84.7%,105%,91.1%,-82.3% (active),76,93.2%,88.2%
CCN(CC)CCCC(Cc1ccccc1)Nc1c2ccc(Cl)cc2nc2ccc(OC)cc12 (stereo not given),2.58% (active),16.3%,10.6%,34.7,9.64% (active),44.8,-93.6% (active),-61.2% (active),-67.8% (active),-79.3% (active),7.91% (active),26.6,73.6,-39.6% (active),-2.6% (active),-39.2% (active),32.6%,46.8,-0.463% (active),4.64% (active)
CCN(CC)CCn1c2ccc(OC)cc2c2sc3cc(O)ccc3c(=O)c21,18.7%,15.1%,78.8%,25.8,27.4%,32,76.1%,54.8%,-30.4% (active),68.8%,61.2%,47.3,23.6,23.9%,82.2%,4.69% (active),58.1%,43.8,13.9%,8.27% (active)
CCN(CC)c1ccc(-c2cc(-c3cc(OC)c(OC)c(OC)c3)nc(N3CCC(O)CC3)c2C#N)cc1,-36.7% (active),-32.7% (active),-41.5% (active),15.4,-32.5% (active),13.1,-99.4% (active),-49.9% (active),-27.8% (active),-46.6% (active),-66.6% (active),18.6,13.5,-43.9% (active),3.06% (active),7.6% (active),-31.7% (active),29,16.4%,2.73% (active)
COc1cc(O)c2c(=O)c3c(CC=C(C)C)cc(OC)c(O)c3oc2c1,29.6%,71.4%,5.63% (active),27.2,9.71% (active),73.9,52.9%,17%,40.3%,63%,29.1%,53.7,40.2,43.7%,66.6%,50.3%,44%,31.1,16.5%,25.6%
